# Data reported in PubChem BioAssay (Tox21).
# Inconclusive results are not listed. Values without a mark were called inactive. Active and inactive are the calls of the source. The call rests on the fitted dose curve; in most records, active means well fitted inhibition curve with a large enough effect in the signal ratio in the repeat runs (not every such curve was filed as active); inconclusive means weak or mixed curves, or effect the other way; inactive means no such curve, though single readings can be large or run the other way; the % refers to the signal ratio.
# Biological target: Vitamin D3 receptor (Homo sapiens) (UniProt P11473)
# Experiment: qHTS assay to identify small molecule antagonists of the vitamin D receptor (VDR) signaling pathway (AID 743223)
# Details: VDR-UAS-bla HEK293T, beta-lactamase FRET ratio, 16 h; series mostly up to 61 µM
# Excerpt: U.S. Tox21 Program National Center for Advancing Translational Sciences [NCATS] NIH Chemical Genomics Center [NCGC] U.S. Environmental Protection Agency [EPA] National Institutes of Environmental Health Sciences [NIEHS] National Toxicology Program [NTP] U.S. Food and Drug Administration [FDA] Tox21 Assay Overview: The vitamin D receptor (VDR), a member of nuclear hormone receptor superfamily, plays a critical role in calcium homeostasis and bone metabolism. It is also involved in cell differentiation and growth, and thrombogenicity.
# Tox21 Assay Protocol Summary: VDR-bla cells were dispensed at 2,000 cells/5 uL of assay medium per well into black wall/clear-bottom 1536-well plates using a Multidrop Combi (Thermo Fisher Scientific, Waltham, MA) dispenser. After the assay plates were incubated at a 37C and 5% CO2 for 4 h, 23 nL of compounds dissolved in DMSO, positive controls or DMSO only was transferred to the assay plate by a Pintool station (Kalypsys, San Diego, CA), followed by addition of 1 uL of 1alpha, 25-Dihydroxy Vitamin D3 (3 nM, final concentration in the wells) using a Bioraptr Flying Reagent Dispenser (FRD) workstation (Beckman Coulter, Indianapolis, IN). The plates were incubated at 37C and 5% CO2 for 16 h, and then 1 uL of LiveBLAzerTM B/G FRET substrate was added using a Bioraptr FRD. The plates were incubated at room temperature for 2 h and fluorescence intensity was measured by an Envision plate reader (PerkinElmer, Shelton, CT).
# On the % scale 0 is the no-effect control and ±100 the full control effect.
# Chain of Vitamin D3 receptor (Homo sapiens) (P11473 whole entry, looked up): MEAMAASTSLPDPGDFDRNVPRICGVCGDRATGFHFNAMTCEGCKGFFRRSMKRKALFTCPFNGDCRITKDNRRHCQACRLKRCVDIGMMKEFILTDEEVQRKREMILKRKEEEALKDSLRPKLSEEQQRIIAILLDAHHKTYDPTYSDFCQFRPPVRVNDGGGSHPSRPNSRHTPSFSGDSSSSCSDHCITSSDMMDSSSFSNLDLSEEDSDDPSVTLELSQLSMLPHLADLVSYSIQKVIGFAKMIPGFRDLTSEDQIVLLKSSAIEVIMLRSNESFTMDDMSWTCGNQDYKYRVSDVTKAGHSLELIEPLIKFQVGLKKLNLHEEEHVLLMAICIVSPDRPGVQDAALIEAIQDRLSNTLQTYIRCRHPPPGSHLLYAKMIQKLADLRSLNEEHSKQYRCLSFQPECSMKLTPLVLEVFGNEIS
Structure (SMILES),outcome,"activity change, negative = inhibition"
O=C(CCNNC(=O)c1ccncc1)NCc1ccccc1,inactive,–
C=CC(OCC)OCC,inactive,–
OCCCCC(O)CO (stereo not given),inactive,–
CC(C)OC(=O)CCCCC(=O)OC(C)C,inactive,–
O=C1CC(c2ccc(Cl)cc2)CC(=O)N1,inactive,–
CC(S)C(=O)NCC(=O)O (stereo not given),inactive,–
Cc1cccc(C)c1NC(=O)c1ccccc1C(=O)O,inactive,–
CC(C)C(=O)OCc1cccc(OC(=O)[C@@H]2N3C(=O)[C@@H](NC(=O)Cc4ccccc4)[C@H]3SC2(C)C)c1,inactive,–
CCCCCCOC(=O)CC,inactive,–
O=C(O)Cc1ccc(Cl)cc1Cl,inactive,–
N#Cc1ccc(C(=O)O)cc1,inactive,–
Cc1cccc2nccnc12,inactive,–
Nc1ncnc(Nc2ccccc2)n1,inactive,–
CCCCOC(=O)c1ccccc1,inactive,–
CC1=C(C(=O)O)N2C(=O)[C@@H](NC(=O)[C@H](N)c3ccc(O)cc3)[C@H]2SC1,inactive,–
CC(C)NCC(O)COc1cccc2[nH]ccc12 (stereo not given),inactive,–
O=C(Nc1ccc(Cl)c(Cl)c1)C1CC1,inactive,–
CC(=C(CCOC(=O)C(C)C)SSC(CCOC(=O)C(C)C)=C(C)N(C=O)Cc1cnc(C)nc1N)N(C=O)Cc1cnc(C)nc1N,inactive,–
CCOC(=O)c1ncn2c1CN(C)C(=O)c1cc(F)ccc1-2,inactive,–
COc1cc2c(cc1OC)C(=O)CC2,inactive,–

Structure (SMILES),outcome,"activity change, negative = inhibition"
Cc1cc2cc3c(C)cc(=O)oc3c(C)c2o1,inactive,–
O=C(CCN1CCN(CCO)CC1)N1c2ccccc2Sc2ccc(C(F)(F)F)cc21,inactive,–
O=C(O)c1cc(Br)c(O)c(Br)c1,inactive,–
CCC(C)(CCC(C)C)C(=O)O (stereo not given),inactive,–
CCCCCCCCCC(C)=O,inactive,–
CCOC(=O)CC(=O)c1ccccc1,inactive,–
O=C(OCC(O)CO)c1ccccc1Nc1ccnc2c(C(F)(F)F)cccc12 (stereo not given),inactive,–
COc1nccnc1NS(=O)(=O)c1ccc(N)cc1,inactive,–
COc1ccc(S(=O)(=O)N2c3ccc(Cl)cc3[C@@](O)(c3ccccc3Cl)[C@H]2C(=O)N2CCC[C@@H]2C(N)=O)cc1OC,inactive,–
CCCCNc1ccc(C(=O)OCCN(C)C)cc1,inactive,–
CN1CCN(CC(=O)N2c3ccccc3C(=O)Nc3cccnc32)CC1,–,-1.37% [at 6.95 µM]
Cc1ccc(C=O)cc1C,inactive,–
COc1cc2c(cc1OC)[C@@H]1CC(=O)[C@@H](CC(C)C)CN1CC2,inactive,–
C=CCCCCCCCCCCCC,inactive,–
COCCOCCOCCOCCOCCO,inactive,–
O=C1c2cccc3c2[C@H](CCC3)CN1[C@@H]1CN2CCC1CC2,inactive,–
O=C(NCCN1CCOCC1)c1ccc(Cl)cc1,inactive,–
Cc1ccccc1OCC(O)CO (stereo not given),inactive,–
O=C(OCC(COC(=O)c1cccnc1)(COC(=O)c1cccnc1)COC(=O)c1cccnc1)c1cccnc1,inactive,–
c1ccc2nccnc2c1,inactive,–
